Experimental findings from PubChem BioAssay (NCATS) are described below.

Records with an inconclusive call do not appear. Where a call stands in place of a potency, no number is given. A number with no mark means an inactive call. The source made the active and inactive calls. Calls follow the shape of the dose curve; as a rule, active = well fitted curve in the direction sought with a large enough effect; inconclusive = small, poorly fitted or top-dose-only effect, or another doubt; inactive = no such curve, though single readings can be large; an effect the other way counts as inactive or inconclusive.

The first assay can be described thus: Quantitative highthroughput screen to assess conditional lethalithy of SEM cells grown in RPMI1640 with unreated serum (RPMI+s) (AID 1963883). Also: nearly all actives have a fitted effect of over 35% in size. Also: potency is read from the fitted curve at half-maximal effect. The settings on record: SEM B-ALL cells, CellTiter-Glo viability, 48 h; series mostly up to 45.8 µM. An outline of the steps:
(§1)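 Each medium arm—HPLM with 10% dialyzed FBS, or RPMI1640 with 5 mM glucose and 10% untreated or dialyzed FBS—was screened against an 11-point, 3-fold compound titration for 48 h at 37 °C, with CellTiter-Glo luminescence as endpoint.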
Turning to `Cc1c(N)nc([C@H](CC(N)=O)NC[C@@H](N)C(N)=O)nc1C(=O)N[C@H](C(=O)N[C@@H](C)[C@H](O)[C@@H](C)C(=O)N[C@@H](C(=O)NCCc1nc(-c2nc(C(=O)NCCC[S+](C)C)cs2)cs1)[C@@H](C)O)C(O[C@H]1O[C@H](CO)[C@H](O)[C@@H](O)[C@@H]1O[C@H]1O[C@H](CO)[C@@H](O)[C@H](OC(N)=O)[C@H]1O)c1cnc[nH]1` (stereo not given in full), the Potency is 3320 nM (active).

As for `C=CCON=C(C[C@H]1O[C@@H]2O[C@]3(C)CC[C@@H]4[C@H](C)CC[C@@H]([C@H]1C)[C@@]24OO3)[C@H]1O[C@@H]2O[C@]3(C)CC[C@H]4[C@H](C)CC[C@@H]([C@@H]1C)[C@@]24OO3`, the Potency was 1050 nM (active). As to `CC(C)(C)[C@]1(O)C[C@@H]2OC(=O)C[C@@]23C(=O)O[C@@H]2OC(=O)[C@H](O)C213` (stereo not given in full), the Potency result was “inactive”. For `CCOC(=O)c1cncn1[C@H](C)c1ccccc1`, the Potency result was “inactive”. Same read-out and setting: under `C[C@@H]1[C@@H](C(=O)C[C@H]2O[C@@H]3O[C@]4(C)CC[C@@H]5[C@H](C)CC[C@@H]([C@H]2C)[C@@]35OO4)O[C@@H]2O[C@]3(C)CC[C@H]4[C@H](C)CC[C@@H]1[C@@]24OO3` stands 14800 nM (active). On the same count and under the same terms, under `C1=C2CCCN[C@H]2[C@@H]2C[C@H]1[C@@H]1CCCCN1C2` stands “inactive”; under `C[C@H]([C@H](O)CCC(C)(C)O)[C@H]1CC[C@@]2(O)C3=CC(=O)[C@@H]4C[C@@H](O)[C@@H](O)C[C@]4(C)[C@@H]3CC[C@]12C`, “inactive”; under `c1cc2c(cc1[C@H]1OC[C@H]3[C@H]1CO[C@H]3c1ccc3c(c1)OCO3)OCO2`, “inactive”. As to `Cc1ccccc1-n1c(Cn2cnc3c(N)ncnc32)nc2cccc(C)c2c1=O`, the Potency was 1180 nM (active). On to `COc1cccc2c1[C@]13CCN(CC4CC4)[C@H](C2)[C@]1(OC)CCC(=O)C3`, for which the Potency result was “inactive”.

Take `Cc1nc(-c2ccc(-c3ccc(C(=O)N4CCc5cc6c(cc54)C4(CCN(C)CC4)CO6)cc3)c(C)c2)no1`: the Potency result was “inactive”. For `C=C[C@@H]1CN2CCC1C[C@@H]2[C@@H](O)c1ccnc2ccccc12` (stereo not given in full), the Potency is 16600 nM (active). As to `CO[C@H]1CCC(O[C@H]2C[C@H]([C@]3(C)CC[C@]4(C[C@H](O)[C@@H](C)[C@@H]([C@@H](C)C=C(C)C(=O)[C@H](C)C[C@H](C)C(=O)O)O4)O3)O[C@]3(O[C@@H]([C@H]4O[C@@](O)(CO)[C@H](C)C[C@H]4C)C[C@H]3C)[C@H]2C)O[C@H]1C` (stereo not given in full), the Potency is 1870 nM (active). Same read-out and setting: next, `C[C@@]12OC(=O)[C@]1([C@@H](O)[C@@H]1C=CCCC1)NC(=O)[C@H]2CCCl`: 52.6 nM (active); `CN(C)CCN(C)CCc1ccc(Cl)c(Cl)c1`: “inactive”. Still for that read-out and setting: next, `CC(=O)OCC1=C(C(=O)O)N2C(=O)[C@@H](N)[C@@H]2SC1`: “inactive”; `C[C@@H]1O[C@@H](O[C@@H]2C=C3CC[C@@H]4[C@@H](CC[C@]5(C)[C@H](c6ccc(=O)oc6)CC[C@@]45O)[C@@]3(C)CC2)[C@H](O)[C@H](O)[C@H]1O`: 46.9 nM (active); `C[C@]12CCC(=O)C(O)=C1CC[C@@H]1[C@H]3CCC(=O)[C@@]3(C)CC[C@@H]12`: “inactive”. Still for that read-out and setting: under `CC(C)N[C@@H]1CCn2c(=O)[nH]c3cccc(c32)[C@@H]1O` stands “inactive”; under `C[C@](O)(CS(=O)(=O)c1ccc(F)cc1)C(=O)Nc1ccc(C#N)c(C(F)(F)F)c1`, “inactive”; under `CCN1C[C@]2(OC(=O)c3ccccc3NC(C)=O)CC[C@H](OC)[C@@]34[C@H]5CC6[C@@H](OC)C[C@](O)(C(C[C@@H]23)[C@@H]14)[C@@]5(O)[C@@H]6OC`, 6620 nM (active).

The nature of the next assay: Quantitative highthroughput screen to assess conditional lethalithy of SEM cells grown in RPMI1640 with dialyzed fetal bovine serum (RPMI+ds) (AID 1963884). Also: nearly all actives have a fitted effect of over 35% in size. Also: potency is read from the fitted curve at half-maximal effect. The settings on record: SEM B-ALL cells, RPMI+dialyzed FBS, CellTiter-Glo viability, 48 h; series mostly up to 45.8 µM. An outline of the steps:
as §1
For orientation: Cellular ATP, detected with luciferase, serves as a proxy for viable cell number.
Take `C=CCON=C(C[C@H]1O[C@@H]2O[C@]3(C)CC[C@@H]4[C@H](C)CC[C@@H]([C@H]1C)[C@@]24OO3)[C@H]1O[C@@H]2O[C@]3(C)CC[C@H]4[C@H](C)CC[C@@H]([C@@H]1C)[C@@]24OO3`: the Potency was 935 nM (active).

`COc1cccc2c1[C@]13CCN(CC4CC4)[C@H](C2)[C@]1(OC)CCC(=O)C3`: the Potency result was “inactive”.

For `CC(=O)OCC1=C(C(=O)O)N2C(=O)[C@@H](N)[C@@H]2SC1`, the Potency entry is “inactive”. Still for that read-out and setting: next, `CCOC(=O)c1c(C(C#N)=CN)c2ccc(Cl)c(Cl)c2n1C`: “inactive”.

A further assay is described as follows: Cellular viability qHTS for adrenocortical cancer (ACC) cell line SW-13 (AID 1963989).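 Also: cells grown in serum-free medium with ITS supplement; nearly all actives have a fitted effect of over 65% in size.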 The settings on record: SW-13 ACC cells viability, CellTiter-Glo, 48 h; activity (max response): hits give low values. An outline of the steps:
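Viability was read as CellTiter-Glo luminescence after 48 h compound treatment (up to 46 uM final) of SW-13 cells grown serum-free; titration curves were fit with a four-parameter logistic model to give IC50 and efficacy.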
(qHTS replaces the single test concentration by a dilution series.)
Consider `C[C@]12CC[C@@H]3[C@@H](CCC4=CC(=O)CC[C@@H]43)[C@@H]1CC[C@@H]2OC(=O)CCc1ccccc1`, for which the activity (max response) is -2.06%. Still for that read-out and setting: under `Cc1ccccc1-n1c(Cn2cnc3c(N)ncnc32)nc2cccc(C)c2c1=O` stands 9.58%. Still for that read-out and setting: under `CSCC[C@@H](NC(=O)[C@@H](Cc1ccccc1)NC(=O)CNC(=O)CNC(=O)[C@@H](N)Cc1ccc(O)cc1)C(=O)O` stands 3.41%; under `CCOC(=O)c1c(C(C#N)=CN)c2ccc(Cl)c(Cl)c2n1C`, -1.19%. Same read-out and setting: under `CCN1C[C@]2(OC(=O)c3ccccc3NC(C)=O)CC[C@H](OC)[C@@]34[C@H]5CC6[C@@H](OC)C[C@](O)(C(C[C@@H]23)[C@@H]14)[C@@]5(O)[C@@H]6OC` stands -5.39%.
